# In the supplement of paper PMC8728848:
# The entries come from a sample that favours the strongest signals as a whole.
# B1: PX9916F-bfa-443-24-443 (Bacteroides fragilis) (protein)
# chain: DIRPVGSVIPQTAEEYRALLARAYLNVPNDRGLACLRSDEMLVNDNEYDRNSYGDIERWNDVSPFPGTSQFTWSNFYNVLFIANQVIESQKEITEGTPEVVNQLVGEAHLLRAYLHFVLVNLHGQPYTKSGALNSKSIPLKLDTDLEKTLGRNTVEEVYTSILSDIEHARELINKEKWETVFSYRFNVLSVDALQSRVSLYMGAWPKCLESAEAVLAKKSVLVDMNETPLALPNHFESVESITALEQVMGSSVNNAVWVPATFLALYQEGDKRLAAYFAAPDENGNRKSSKGGKREFSCTFRVGELYLNAAEAAANMDKLPHARMRLLELMRKRYTPEAYDKKENAVNVMDKNALISEILNERARELAFEGHRWFDLRRTTRPRMVKVLQGKTYILEQDDPRYTIPIPRDAIAANPGLAN
# Key:
# Experiment in all cases: glycan array binding signal (z-score within array); higher = stronger binding
# Details in all cases: glycan notation: IUPAC condensed, linker removed
# [1] = target: Fuc(a1-2)Gal(b1-3)GlcNAc(b1-2)Man(a1-3)[Fuc(a1-2)Gal(b1-3)GlcNAc(b1-2)Man(a1-6)]Man(b1-4)GlcNAc(b1-4)GlcNAc
# In short: (§1)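 Glycan array binding is given as a within-array Z-score, which can be read as non-binding when negative. The arrays, 3228 of them, came from the Consortium for Functional Glycomics database and were retained only where the protein sequence was available. Z-scores were averaged across arrays of the same protein sequence at different concentrations or buffers and across linkers.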
# [2] = target: Fuc(a1-2)Gal(b1-3)GlcNAc(b1-3)GalNAc
# In short: as §1
# [3] = target: Fuc(a1-2)Gal(b1-3)GlcNAc(b1-3)[Fuc(a1-2)Gal(b1-3)GlcNAc(b1-6)]GalNAc
# In short: as §1
# [4] = target: Fuc(a1-2)Gal(b1-3)GlcNAc6S
# In short: as §1
# [5] = target: Fuc(a1-2)Gal(b1-4)GlcNAc(b1-2)Man
# In short: as §1
# [6] = target: Fuc(a1-2)[Gal(a1-3)]Gal(b1-3)GlcNAc(b1-2)Man(a1-3)[Fuc(a1-2)[Gal(a1-3)]Gal(b1-3)GlcNAc(b1-2)Man(a1-6)]Man(b1-4)GlcNAc(b1-4)[Fuc(a1-6)]GlcNAc
# In short: as §1
# [7] = target: Fuc(a1-2)[Gal(a1-3)]Gal(b1-4)GlcNAc(b1-2)Man(a1-3)[Fuc(a1-2)[Gal(a1-3)]Gal(b1-4)GlcNAc(b1-2)Man(a1-6)]Man(b1-4)GlcNAc(b1-4)GlcNAc
# In short: as §1
# [8] = target: Fuc(a1-2)[Gal(a1-3)]Gal(b1-4)GlcNAc(b1-2)Man(a1-3)[Fuc(a1-2)[Gal(a1-3)]Gal(b1-4)GlcNAc(b1-2)Man(a1-6)]Man(b1-4)GlcNAc(b1-4)[Fuc(a1-6)]GlcNAc
# In short: as §1
# [9] = target: Fuc(a1-2)[GalNAc(a1-3)]Gal(b1-3)GlcNAc(b1-6)GalNAc
# In short: as §1
# [10] = target: Fuc(a1-2)[GalNAc(a1-3)]Gal(b1-4)[Fuc(a1-3)]GlcNAc(b1-3)GalNAc
# In short: as §1
# [11] = target: Fuc(a1-3)[Gal(b1-4)]GlcNAc(b1-6)[Gal(b1-3)GlcNAc(b1-3)]Gal(b1-4)Glc
# In short: as §1
# [12] = target: Fuc(a1-3)[Gal3S(b1-4)]Glc
# In short: as §1
# [13] = target: Fuc(a1-3)[GalNAc(b1-4)]GlcNAc
# In short: as §1
# Fuc(a1-4)GlcNAc = target: Fuc(a1-4)GlcNAc
# In short: as §1
# [14] = target: Gal(a1-3)Gal(b1-3)GlcNAc(b1-2)Man
# In short: as §1
# Gal(a1-3)GalNAc = target: Gal(a1-3)GalNAc
# In short: as §1
# Gal(a1-4)GlcNAc = target: Gal(a1-4)GlcNAc
# In short: as §1
# Gal(b1-2)Gal = target: Gal(b1-2)Gal
# In short: as §1
# [15] = target: Gal(b1-3)GlcNAc(b1-2)Man(a1-3)[Gal(b1-3)GlcNAc(b1-2)Man(a1-6)]Man(b1-4)GlcNAc(b1-4)GlcNAc
# In short: as §1
# [16] = target: Gal(b1-3)GlcNAc(b1-2)Man(a1-3)[Gal(b1-3)GlcNAc(b1-2)Man(a1-6)]Man(b1-4)GlcNAc(b1-4)[Fuc(a1-6)]GlcNAc
# In short: as §1
# [17] = target: Gal(b1-3)GlcNAc(b1-3)Gal(b1-4)[Fuc(a1-3)]GlcNAc
# In short: as §1
# [18] = target: Gal(b1-3)GlcNAc(b1-6)[Gal(b1-3)]GalNAc
# In short: as §1
# Gal(b1-4)Glc6S = target: Gal(b1-4)Glc6S
# In short: as §1
# Gal(b1-4)GlcNAc(b1-2)Man = target: Gal(b1-4)GlcNAc(b1-2)Man
# In short: as §1
# [19] = target: Gal(b1-4)GlcNAc(b1-2)Man(a1-3)Man(b1-4)GlcNAc(b1-4)GlcNAc
# In short: as §1
# [20] = target: Gal(b1-4)GlcNAc(b1-2)[Gal(b1-4)GlcNAc(b1-4)]Man(a1-3)[Gal(b1-4)GlcNAc(b1-2)[Gal(b1-4)GlcNAc(b1-6)]Man(a1-6)]Man(b1-4)GlcNAc(b1-4)GlcNAc
# In short: as §1
# [21] = target: Gal(b1-4)GlcNAc(b1-3)Gal(b1-4)GlcNAc(b1-2)Man(a1-3)[Gal(b1-4)GlcNAc(b1-3)Gal(b1-4)GlcNAc(b1-2)Man(a1-6)]Man(b1-4)GlcNAc(b1-4)[Fuc(a1-6)]GlcNAc
# In short: as §1
# [22] = target: Gal(b1-4)GlcNAc(b1-3)Gal(b1-4)GlcNAc(b1-3)Gal(b1-4)GlcNAc(b1-2)Man(a1-3)[Gal(b1-4)GlcNAc(b1-3)Gal(b1-4)GlcNAc(b1-3)Gal(b1-4)GlcNAc(b1-2)Man(a1-6)]Man(b1-4)GlcNAc(b1-4)[Fuc(a1-6)]GlcNAc
# In short: as §1
# [23] = target: GalNAc(b1-3)Gal(a1-4)Gal(b1-4)GlcNAc(b1-3)Gal(b1-4)Glc
# In short: as §1
# GalNAc(b1-4)GlcNAc6S = target: GalNAc(b1-4)GlcNAc6S
# In short: as §1
# GlcA(b1-6)Gal = target: GlcA(b1-6)Gal
# In short: as §1
# [24] = target: GlcNAc(b1-2)Man(a1-3)[GlcNAc(b1-2)Man(a1-6)]Man(b1-4)GlcNAc(b1-4)GlcNAc
# In short: as §1
# [25] = target: GlcNAc(b1-2)[GlcNAc(b1-4)]Man(a1-3)[GlcNAc(b1-4)][GlcNAc(b1-2)[GlcNAc(b1-6)]Man(a1-6)]Man(b1-4)GlcNAc(b1-4)[Fuc(a1-6)]GlcNAc
# In short: as §1
# GlcNAc(b1-3)Gal(b1-4)Glc = target: GlcNAc(b1-3)Gal(b1-4)Glc
# In short: as §1
# [26] = target: GlcNAc(b1-3)Gal(b1-4)GlcNAc(b1-3)Gal(b1-4)GlcNAc(b1-2)[GlcNAc(b1-3)Gal(b1-4)GlcNAc(b1-3)Gal(b1-4)GlcNAc(b1-6)]Man(a1-6)[GlcNAc(b1-3)Gal(b1-4)GlcNAc(b1-3)Gal(b1-4)GlcNAc(b1-2)Man(a1-3)]Man(b1-4)GlcNAc(b1-4)[Fuc(a1-6)]GlcNAc
# In short: as §1
# [27] = target: GlcNAc(b1-3)Gal(b1-4)GlcNAc(b1-3)Gal(b1-4)GlcNAc(b1-3)Gal(b1-4)GlcNAc(b1-2)Man(a1-3)[GlcNAc(b1-3)Gal(b1-4)GlcNAc(b1-3)Gal(b1-4)GlcNAc(b1-3)Gal(b1-4)GlcNAc(b1-2)Man(a1-6)]Man(b1-4)GlcNAc(b1-4)GlcNAc
# In short: as §1
# [28] = target: GlcNAc(b1-3)Gal(b1-4)GlcNAc(b1-3)Gal(b1-4)GlcNAc(b1-3)Gal(b1-4)GlcNAc(b1-3)Gal(b1-4)GlcNAc(b1-2)Man(a1-3)[GlcNAc(b1-3)Gal(b1-4)GlcNAc(b1-3)Gal(b1-4)GlcNAc(b1-3)Gal(b1-4)GlcNAc(b1-3)Gal(b1-4)GlcNAc(b1-2)Man(a1-6)]Man(b1-4)GlcNAc(b1-4)[Fuc(a1-6)]GlcNAc
# In short: as §1
# [29] = target: GlcNAc(b1-3)[GlcNAc(b1-6)]GalNAc
# In short: as §1
# GlcNAc(b1-4)GlcNAc = target: GlcNAc(b1-4)GlcNAc
# In short: as §1
# [30] = target: GlcNAc6S(b1-3)Gal(b1-4)GlcNAc
# In short: as §1
# [31] = target: Man(a1-3)[Man(a1-6)]Man(a1-6)[Man(a1-2)Man(a1-3)]Man(b1-4)GlcNAc(b1-4)GlcNAc
# In short: as §1
# [32] = target: Neu5Ac(a2-3)Gal(b1-3)GalNAc(b1-3)Gal(a1-4)Gal(b1-4)Glc
# In short: as §1
# [33] = target: Neu5Ac(a2-3)Gal(b1-3)GlcNAc
# In short: as §1
# [34] = target: Neu5Ac(a2-3)Gal(b1-3)GlcNAc(b1-2)Man
# In short: as §1
# Neu5Ac(a2-3)Gal(b1-4)Glc = target: Neu5Ac(a2-3)Gal(b1-4)Glc
# In short: as §1
# [35] = target: Neu5Ac(a2-3)Gal(b1-4)GlcNAc(b1-2)Man(a1-3)[GlcNAc(b1-4)][Neu5Ac(a2-3)Gal(b1-4)GlcNAc(b1-2)Man(a1-6)]Man(b1-4)GlcNAc(b1-4)GlcNAc
# In short: as §1
# [36] = target: Neu5Ac(a2-3)Gal(b1-4)GlcNAc(b1-6)GalNAc
# In short: as §1
# [37] = target: Neu5Ac(a2-3)[Neu5Ac(a2-6)]GalNAc
# In short: as §1
# Neu5Ac(a2-8)Neu5Ac = target: Neu5Ac(a2-8)Neu5Ac
# In short: as §1
# [38] = target: Neu5Ac(a2-8)Neu5Ac(a2-8)Neu5Ac(a2-3)[GalNAc(b1-4)]Gal(b1-4)Glc
# In short: as §1
# [39] = target: Neu5Gc(a2-8)Neu5Gc(a2-6)Gal(b1-4)GlcNAc
# In short: as §1
binder,measurement,setting,value
B1,glycan array binding signal (z-score),[1],3.24
same,glycan array binding signal (z-score),[2],0.31
same,glycan array binding signal (z-score),[3],-0.372
same,glycan array binding signal (z-score),[4],-0.338
same,glycan array binding signal (z-score),[5],0.848
same,glycan array binding signal (z-score),[6],8.18
same,glycan array binding signal (z-score),[7],8.54
same,glycan array binding signal (z-score),[8],2.44
same,glycan array binding signal (z-score),[9],0.212
same,glycan array binding signal (z-score),[10],2.91
same,glycan array binding signal (z-score),[11],3.87
same,glycan array binding signal (z-score),[12],0.001
same,glycan array binding signal (z-score),[13],0.251
same,glycan array binding signal (z-score),Fuc(a1-4)GlcNAc,1.76
same,glycan array binding signal (z-score),[14],-0.056
same,glycan array binding signal (z-score),Gal(a1-3)GalNAc,-0.469
same,glycan array binding signal (z-score),Gal(a1-4)GlcNAc,-0.265
same,glycan array binding signal (z-score),Gal(b1-2)Gal,0.596
same,glycan array binding signal (z-score),[15],0.347
same,glycan array binding signal (z-score),[16],1.79
same,glycan array binding signal (z-score),[17],-0.126
same,glycan array binding signal (z-score),[18],0
same,glycan array binding signal (z-score),Gal(b1-4)Glc6S,0.038
same,glycan array binding signal (z-score),Gal(b1-4)GlcNAc(b1-2)Man,2.63
same,glycan array binding signal (z-score),[19],-0.479
same,glycan array binding signal (z-score),[20],-0.78
same,glycan array binding signal (z-score),[21],0.44
same,glycan array binding signal (z-score),[22],2.81
same,glycan array binding signal (z-score),[23],0.078
same,glycan array binding signal (z-score),GalNAc(b1-4)GlcNAc6S,0.581
same,glycan array binding signal (z-score),GlcA(b1-6)Gal,2.71
same,glycan array binding signal (z-score),[24],-0.266
same,glycan array binding signal (z-score),[25],-1.61
same,glycan array binding signal (z-score),GlcNAc(b1-3)Gal(b1-4)Glc,-0.475
same,glycan array binding signal (z-score),[26],-0.316
same,glycan array binding signal (z-score),[27],2.55
same,glycan array binding signal (z-score),[28],-0.064
same,glycan array binding signal (z-score),[29],-0.249
same,glycan array binding signal (z-score),GlcNAc(b1-4)GlcNAc,0.138
same,glycan array binding signal (z-score),[30],0.017
same,glycan array binding signal (z-score),[31],1.23
same,glycan array binding signal (z-score),[32],0.297
same,glycan array binding signal (z-score),[33],-0.376
same,glycan array binding signal (z-score),[34],4.28
same,glycan array binding signal (z-score),Neu5Ac(a2-3)Gal(b1-4)Glc,0.058
same,glycan array binding signal (z-score),[35],-1.31
same,glycan array binding signal (z-score),[36],-0.155
same,glycan array binding signal (z-score),[37],-0.772
same,glycan array binding signal (z-score),Neu5Ac(a2-8)Neu5Ac,1.37
same,glycan array binding signal (z-score),[38],-0.695
same,glycan array binding signal (z-score),[39],-0.576
